# Laboratory results as given in publication PMC7862700, “An all-to-all approach to the identification of sequence-specific readers for epigenetic DNA modifications on cytosine”.
# Key:
# Assay in all cases: DAPPL (digital affinity profiling via proximity ligation, sequencing); 10 mM Tris-HCl pH 7.5, 50 mM NaCl, 1 mM DTT, 4% glycerol, room temperature, 30 min; GST-TFs on glutathione beads, 16-mer random dsDNA library, 0.1% formaldehyde crosslink after washing; high values mean tight binding
# FEV = biological target: T1, FEV (Homo sapiens, UniProt Q99581 1-238); conditions: protein: recombinant; tags: N-terminal GST; dsDNA, one strand shown
# T1 sequence: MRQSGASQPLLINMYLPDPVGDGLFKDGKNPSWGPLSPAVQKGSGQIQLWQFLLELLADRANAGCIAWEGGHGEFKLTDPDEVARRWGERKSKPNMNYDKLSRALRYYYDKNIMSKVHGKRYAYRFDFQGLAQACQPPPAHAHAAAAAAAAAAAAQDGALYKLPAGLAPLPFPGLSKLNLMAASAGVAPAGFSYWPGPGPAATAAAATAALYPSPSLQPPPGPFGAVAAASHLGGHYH
# Procedure, shortened: (§1)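 Human transcription factors were made in yeast as GST fusions, captured on glutathione beads and barcoded with DNA. With a tag-only sample included, the pool was incubated with 200 nmole of a random double-stranded 16-mer DNA library in Tris/NaCl/DTT/glycerol buffer at room temperature for 30 min, then crosslinked with 0.1% formaldehyde after washing, ligated by proximity, amplified and sequenced. For binding signal, each hexamer's read frequency for a factor is divided by its frequency for the tag-only sample.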
# ETV5 = ETV5 (Homo sapiens, UniProt P41161 1-510); conditions: protein: recombinant; tags: N-terminal GST; dsDNA, one strand shown
# Procedure, shortened: as §1
# HSF1 = HSF1 (Homo sapiens, UniProt Q00613 1-529); conditions: protein: recombinant; tags: N-terminal GST; chain copies: 3; dsDNA, one strand shown
# Procedure, shortened: as §1
# SPIC = biological target: T2, SPIC (Homo sapiens, UniProt Q8N5J4 1-248); conditions: protein: recombinant; tags: N-terminal GST; dsDNA, one strand shown
# T2 sequence: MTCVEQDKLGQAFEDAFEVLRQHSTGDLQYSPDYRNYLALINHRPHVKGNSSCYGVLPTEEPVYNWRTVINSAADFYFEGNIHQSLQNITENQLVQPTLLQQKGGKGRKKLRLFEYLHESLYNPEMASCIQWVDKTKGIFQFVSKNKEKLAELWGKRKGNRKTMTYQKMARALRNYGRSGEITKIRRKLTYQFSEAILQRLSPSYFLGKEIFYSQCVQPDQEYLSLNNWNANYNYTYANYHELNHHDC
# Procedure, shortened: as §1
# ELF4 = ELF4 (Homo sapiens, UniProt Q99607 1-663); conditions: protein: recombinant; tags: N-terminal GST; dsDNA, one strand shown
# Procedure, shortened: as §1
# ELK4 = biological target: T3, ELK4 (Homo sapiens, UniProt P28324-2 1-405); conditions: protein: recombinant; tags: N-terminal GST; dsDNA, one strand shown
# T3 sequence: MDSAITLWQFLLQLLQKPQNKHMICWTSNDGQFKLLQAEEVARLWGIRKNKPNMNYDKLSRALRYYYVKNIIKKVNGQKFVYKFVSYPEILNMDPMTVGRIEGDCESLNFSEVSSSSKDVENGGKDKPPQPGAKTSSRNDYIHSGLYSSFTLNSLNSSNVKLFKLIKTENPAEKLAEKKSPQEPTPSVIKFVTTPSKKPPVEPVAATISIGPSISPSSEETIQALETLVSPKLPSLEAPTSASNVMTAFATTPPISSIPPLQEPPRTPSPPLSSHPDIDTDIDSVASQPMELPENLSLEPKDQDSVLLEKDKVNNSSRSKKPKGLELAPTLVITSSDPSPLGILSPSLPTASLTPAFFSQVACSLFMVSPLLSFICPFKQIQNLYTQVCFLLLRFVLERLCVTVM
# Procedure, shortened: as §1
# ETV2 = biological target: T4, ETV2 (Homo sapiens, UniProt O00321 1-342); conditions: protein: recombinant; tags: N-terminal GST; dsDNA, one strand shown
# T4 sequence: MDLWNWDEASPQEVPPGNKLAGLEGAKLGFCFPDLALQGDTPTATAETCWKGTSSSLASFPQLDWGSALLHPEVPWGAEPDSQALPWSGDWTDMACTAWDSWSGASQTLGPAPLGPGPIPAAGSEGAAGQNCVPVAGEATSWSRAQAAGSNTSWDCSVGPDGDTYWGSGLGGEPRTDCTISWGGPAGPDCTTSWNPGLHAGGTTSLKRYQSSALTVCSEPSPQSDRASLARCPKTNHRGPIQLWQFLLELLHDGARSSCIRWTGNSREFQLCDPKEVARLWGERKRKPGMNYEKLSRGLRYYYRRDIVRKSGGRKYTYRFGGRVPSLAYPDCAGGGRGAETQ
# Procedure, shortened: as §1
# ELF3 = biological target: T5, ELF3 (Homo sapiens, UniProt P78545 1-371); conditions: protein: recombinant; tags: N-terminal GST; dsDNA, one strand shown
# T5 sequence: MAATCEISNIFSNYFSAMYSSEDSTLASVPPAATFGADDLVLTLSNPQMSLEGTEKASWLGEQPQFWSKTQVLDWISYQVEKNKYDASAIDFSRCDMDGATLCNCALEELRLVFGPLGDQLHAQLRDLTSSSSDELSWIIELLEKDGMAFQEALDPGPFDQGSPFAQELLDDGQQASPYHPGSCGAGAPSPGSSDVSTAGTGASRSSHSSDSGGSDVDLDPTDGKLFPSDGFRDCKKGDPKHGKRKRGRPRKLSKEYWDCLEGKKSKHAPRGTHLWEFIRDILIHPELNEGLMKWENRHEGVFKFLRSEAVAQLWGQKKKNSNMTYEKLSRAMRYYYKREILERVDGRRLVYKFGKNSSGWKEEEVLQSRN
# Procedure, shortened: as §1
# CRX = CRX (Homo sapiens, UniProt O43186 1-299); conditions: protein: recombinant; tags: N-terminal GST; dsDNA, one strand shown
# Procedure, shortened: as §1
# ETV1 = ETV1 (Homo sapiens, UniProt P50549 1-477); conditions: protein: recombinant; tags: N-terminal GST; dsDNA, one strand shown
# Procedure, shortened: as §1
# ERF = biological target: T6, ERF (Homo sapiens, UniProt P50548 1-548); conditions: protein: recombinant; tags: N-terminal GST; dsDNA, one strand shown
# T6 sequence: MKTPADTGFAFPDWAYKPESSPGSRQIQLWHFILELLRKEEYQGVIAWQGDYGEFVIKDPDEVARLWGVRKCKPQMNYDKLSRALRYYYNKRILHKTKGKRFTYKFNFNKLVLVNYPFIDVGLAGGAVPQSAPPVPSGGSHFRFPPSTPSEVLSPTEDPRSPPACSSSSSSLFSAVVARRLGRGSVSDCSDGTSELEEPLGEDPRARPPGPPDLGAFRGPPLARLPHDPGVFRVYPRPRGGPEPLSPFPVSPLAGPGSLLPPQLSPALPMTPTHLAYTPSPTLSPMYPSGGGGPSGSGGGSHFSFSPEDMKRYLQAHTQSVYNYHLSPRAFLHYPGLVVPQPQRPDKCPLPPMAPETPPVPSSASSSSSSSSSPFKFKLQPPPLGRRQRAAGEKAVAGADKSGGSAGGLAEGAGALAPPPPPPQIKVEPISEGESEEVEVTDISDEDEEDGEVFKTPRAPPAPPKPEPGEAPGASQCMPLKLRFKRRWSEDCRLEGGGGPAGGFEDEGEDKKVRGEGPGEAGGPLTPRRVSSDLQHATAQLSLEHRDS
# Procedure, shortened: as §1
# ETV3L = biological target: T7, ETV3L (Homo sapiens, UniProt Q6ZN32 1-361); conditions: protein: recombinant; tags: N-terminal GST; dsDNA, one strand shown
# T7 sequence: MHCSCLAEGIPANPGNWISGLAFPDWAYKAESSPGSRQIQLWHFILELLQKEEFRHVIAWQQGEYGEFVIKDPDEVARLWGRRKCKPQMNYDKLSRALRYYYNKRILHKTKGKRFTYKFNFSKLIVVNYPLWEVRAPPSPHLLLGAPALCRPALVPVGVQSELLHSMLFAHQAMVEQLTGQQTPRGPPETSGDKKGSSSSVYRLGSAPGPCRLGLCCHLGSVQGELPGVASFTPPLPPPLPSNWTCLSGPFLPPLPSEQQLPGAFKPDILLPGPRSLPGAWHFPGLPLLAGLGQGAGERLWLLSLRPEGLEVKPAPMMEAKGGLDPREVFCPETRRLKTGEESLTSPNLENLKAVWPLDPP
# Procedure, shortened: as §1
# ETS2 = biological target: T8, ETS2 (Homo sapiens, UniProt P15036 1-469); conditions: protein: recombinant; tags: N-terminal GST; dsDNA, one strand shown
# T8 sequence: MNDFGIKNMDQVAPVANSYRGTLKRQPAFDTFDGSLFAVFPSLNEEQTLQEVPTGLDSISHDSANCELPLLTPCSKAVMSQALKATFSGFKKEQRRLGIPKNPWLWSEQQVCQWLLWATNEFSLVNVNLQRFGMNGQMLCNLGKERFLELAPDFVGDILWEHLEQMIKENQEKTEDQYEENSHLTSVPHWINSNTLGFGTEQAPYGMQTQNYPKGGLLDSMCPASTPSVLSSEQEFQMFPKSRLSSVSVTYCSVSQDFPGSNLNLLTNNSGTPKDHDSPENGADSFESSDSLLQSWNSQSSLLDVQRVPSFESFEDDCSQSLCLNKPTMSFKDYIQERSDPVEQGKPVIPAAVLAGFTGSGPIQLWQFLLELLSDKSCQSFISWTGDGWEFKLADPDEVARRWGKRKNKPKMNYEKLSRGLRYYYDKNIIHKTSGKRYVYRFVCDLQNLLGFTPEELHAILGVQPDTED
# Procedure, shortened: as §1
# SPDEF = biological target: T9, SPDEF (Homo sapiens, UniProt O95238 1-335); conditions: protein: recombinant; tags: N-terminal GST; dsDNA, one strand shown
# T9 sequence: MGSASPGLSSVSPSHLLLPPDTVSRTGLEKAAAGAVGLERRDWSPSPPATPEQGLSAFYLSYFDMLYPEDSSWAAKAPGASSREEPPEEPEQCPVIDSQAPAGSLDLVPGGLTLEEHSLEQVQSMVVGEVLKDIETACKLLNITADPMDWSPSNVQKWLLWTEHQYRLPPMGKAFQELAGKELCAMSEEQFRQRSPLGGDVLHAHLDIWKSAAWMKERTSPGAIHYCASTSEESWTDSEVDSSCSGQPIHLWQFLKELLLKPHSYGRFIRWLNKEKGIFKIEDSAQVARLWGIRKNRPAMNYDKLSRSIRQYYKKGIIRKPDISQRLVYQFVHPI
# Procedure, shortened: as §1
# ETV7 = biological target: T10, ETV7 (Homo sapiens, UniProt Q9Y603 1-341); conditions: protein: recombinant; tags: N-terminal GST; dsDNA, one strand shown
# T10 sequence: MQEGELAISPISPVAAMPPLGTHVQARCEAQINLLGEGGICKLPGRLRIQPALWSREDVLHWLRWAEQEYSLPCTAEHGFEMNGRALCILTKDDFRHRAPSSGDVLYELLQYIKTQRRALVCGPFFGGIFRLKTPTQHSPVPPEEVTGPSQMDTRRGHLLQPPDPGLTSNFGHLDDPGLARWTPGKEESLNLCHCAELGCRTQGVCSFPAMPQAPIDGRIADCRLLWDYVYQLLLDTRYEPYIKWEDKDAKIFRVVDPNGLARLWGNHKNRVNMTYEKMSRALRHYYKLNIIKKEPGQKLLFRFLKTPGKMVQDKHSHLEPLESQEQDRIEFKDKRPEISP
# Procedure, shortened: as §1
# ELF5 = biological target: T11, ELF5 (Homo sapiens, UniProt Q9UKW6-2 1-255); conditions: protein: recombinant; tags: N-terminal GST; dsDNA, one strand shown
# T11 sequence: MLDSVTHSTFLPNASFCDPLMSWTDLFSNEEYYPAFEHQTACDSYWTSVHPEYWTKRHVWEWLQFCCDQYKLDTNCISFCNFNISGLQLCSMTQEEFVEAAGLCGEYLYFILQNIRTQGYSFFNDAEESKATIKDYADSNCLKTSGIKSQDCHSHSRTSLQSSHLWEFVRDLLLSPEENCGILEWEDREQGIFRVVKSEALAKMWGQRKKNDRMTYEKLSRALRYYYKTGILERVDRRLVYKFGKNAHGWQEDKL
# Procedure, shortened: as §1
# ETV3 = biological target: T12, ETV3 (Homo sapiens, UniProt P41162-2 1-143); conditions: protein: recombinant; tags: N-terminal GST; dsDNA, one strand shown
# T12 sequence: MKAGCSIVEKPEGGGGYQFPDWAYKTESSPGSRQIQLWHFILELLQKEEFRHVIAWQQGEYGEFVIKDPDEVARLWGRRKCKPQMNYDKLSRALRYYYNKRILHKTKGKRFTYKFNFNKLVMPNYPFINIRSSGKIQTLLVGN
# Procedure, shortened: as §1
# ETV6 = ETV6 (Homo sapiens, UniProt P41212 1-452); conditions: protein: recombinant; tags: N-terminal GST; dsDNA, one strand shown
# Procedure, shortened: as §1
# Chain of ELF4 (Q99607 whole entry): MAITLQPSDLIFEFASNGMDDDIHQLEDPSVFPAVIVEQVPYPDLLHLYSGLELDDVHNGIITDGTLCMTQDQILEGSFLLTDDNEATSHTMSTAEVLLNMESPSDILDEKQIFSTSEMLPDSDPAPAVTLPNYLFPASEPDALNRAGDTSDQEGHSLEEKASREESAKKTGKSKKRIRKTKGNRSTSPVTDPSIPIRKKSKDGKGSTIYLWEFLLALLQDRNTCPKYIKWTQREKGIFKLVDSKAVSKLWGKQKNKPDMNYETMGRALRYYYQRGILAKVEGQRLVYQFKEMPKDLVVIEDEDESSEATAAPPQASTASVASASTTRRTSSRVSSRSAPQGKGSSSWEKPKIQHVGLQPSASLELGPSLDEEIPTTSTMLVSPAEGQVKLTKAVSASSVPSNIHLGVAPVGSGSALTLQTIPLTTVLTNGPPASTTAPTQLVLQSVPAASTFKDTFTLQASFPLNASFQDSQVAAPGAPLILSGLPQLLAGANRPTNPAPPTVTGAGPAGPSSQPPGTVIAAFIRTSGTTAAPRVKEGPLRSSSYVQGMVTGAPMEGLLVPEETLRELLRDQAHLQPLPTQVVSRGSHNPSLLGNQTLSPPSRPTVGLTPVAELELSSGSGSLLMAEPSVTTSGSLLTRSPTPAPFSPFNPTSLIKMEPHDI
# Chain of ETV6 (P41212 whole entry): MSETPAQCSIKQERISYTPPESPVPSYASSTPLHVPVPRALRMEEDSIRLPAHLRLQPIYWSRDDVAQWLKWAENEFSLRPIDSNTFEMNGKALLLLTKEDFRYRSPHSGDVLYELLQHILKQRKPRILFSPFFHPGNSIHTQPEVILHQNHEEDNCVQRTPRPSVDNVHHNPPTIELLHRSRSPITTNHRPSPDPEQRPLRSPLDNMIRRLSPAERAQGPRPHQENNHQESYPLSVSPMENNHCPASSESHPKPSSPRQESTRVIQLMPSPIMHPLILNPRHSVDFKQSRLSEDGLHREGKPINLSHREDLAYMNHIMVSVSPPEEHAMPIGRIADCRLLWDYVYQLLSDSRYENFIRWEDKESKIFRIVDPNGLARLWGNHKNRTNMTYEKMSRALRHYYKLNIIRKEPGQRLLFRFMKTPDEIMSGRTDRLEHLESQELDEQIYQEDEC
# Chain of ETV5 (P41161 whole entry): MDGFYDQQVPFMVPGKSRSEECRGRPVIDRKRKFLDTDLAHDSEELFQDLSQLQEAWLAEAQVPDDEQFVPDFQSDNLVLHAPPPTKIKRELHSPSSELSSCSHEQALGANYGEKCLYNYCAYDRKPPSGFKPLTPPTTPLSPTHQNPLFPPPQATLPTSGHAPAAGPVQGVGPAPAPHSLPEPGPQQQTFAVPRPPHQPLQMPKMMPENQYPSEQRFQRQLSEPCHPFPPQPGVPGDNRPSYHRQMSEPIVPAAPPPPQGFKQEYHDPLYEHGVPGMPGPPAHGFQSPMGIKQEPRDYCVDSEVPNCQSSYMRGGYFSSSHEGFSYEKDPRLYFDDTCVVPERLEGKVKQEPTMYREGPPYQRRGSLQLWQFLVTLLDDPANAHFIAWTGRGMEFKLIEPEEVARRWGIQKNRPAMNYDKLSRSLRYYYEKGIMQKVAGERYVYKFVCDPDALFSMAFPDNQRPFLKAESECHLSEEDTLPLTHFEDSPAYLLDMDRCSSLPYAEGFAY
# Chain of HSF1 (Q00613 whole entry): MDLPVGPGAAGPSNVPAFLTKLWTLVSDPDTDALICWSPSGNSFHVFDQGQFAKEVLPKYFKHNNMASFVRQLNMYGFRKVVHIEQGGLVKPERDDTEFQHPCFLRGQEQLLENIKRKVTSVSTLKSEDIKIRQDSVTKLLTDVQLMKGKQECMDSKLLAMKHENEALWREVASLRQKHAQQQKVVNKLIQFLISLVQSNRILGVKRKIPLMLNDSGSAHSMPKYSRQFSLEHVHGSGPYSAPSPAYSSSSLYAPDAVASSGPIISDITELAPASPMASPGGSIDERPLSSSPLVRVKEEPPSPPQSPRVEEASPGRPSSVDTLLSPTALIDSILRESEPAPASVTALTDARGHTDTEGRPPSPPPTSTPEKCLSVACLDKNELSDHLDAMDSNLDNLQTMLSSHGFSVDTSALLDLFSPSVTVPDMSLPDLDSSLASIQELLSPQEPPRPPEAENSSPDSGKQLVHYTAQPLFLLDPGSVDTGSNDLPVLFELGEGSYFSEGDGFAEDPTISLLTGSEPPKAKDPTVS
# Chain of CRX (O43186 whole entry): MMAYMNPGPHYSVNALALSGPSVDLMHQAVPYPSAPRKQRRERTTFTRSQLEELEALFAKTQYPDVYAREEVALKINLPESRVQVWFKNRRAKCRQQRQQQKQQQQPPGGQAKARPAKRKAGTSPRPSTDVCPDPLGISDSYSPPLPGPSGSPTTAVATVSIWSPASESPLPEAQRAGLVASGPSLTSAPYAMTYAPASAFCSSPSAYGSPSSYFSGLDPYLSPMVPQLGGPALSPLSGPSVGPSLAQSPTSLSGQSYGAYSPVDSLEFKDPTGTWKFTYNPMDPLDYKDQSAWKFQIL
# Chain of ETV1 (P50549 whole entry): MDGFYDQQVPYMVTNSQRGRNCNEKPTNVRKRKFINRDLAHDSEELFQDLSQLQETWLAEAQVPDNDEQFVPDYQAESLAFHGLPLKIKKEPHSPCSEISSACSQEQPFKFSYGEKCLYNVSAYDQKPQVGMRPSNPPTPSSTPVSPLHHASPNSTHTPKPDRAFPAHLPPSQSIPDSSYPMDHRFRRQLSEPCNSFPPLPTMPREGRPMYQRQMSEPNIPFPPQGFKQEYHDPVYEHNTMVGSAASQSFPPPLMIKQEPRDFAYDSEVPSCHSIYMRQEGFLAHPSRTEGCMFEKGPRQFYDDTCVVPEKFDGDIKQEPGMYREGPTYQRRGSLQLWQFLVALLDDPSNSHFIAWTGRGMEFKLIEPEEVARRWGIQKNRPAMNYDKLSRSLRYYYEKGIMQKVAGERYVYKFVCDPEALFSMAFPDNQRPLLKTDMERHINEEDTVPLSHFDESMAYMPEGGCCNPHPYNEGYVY
sequence,measurement,setting,value
GCCTTA,binding signal,FEV,"1.11 fold enrichment (6-mer frequency, TF over GST control)"
same,binding signal,ETV5,"1.13 fold enrichment (6-mer frequency, TF over GST control)"
same,binding signal,HSF1,"1.3 fold enrichment (6-mer frequency, TF over GST control)"
same,binding signal,SPIC,"1.07 fold enrichment (6-mer frequency, TF over GST control)"
same,binding signal,ELF4,"1.3 fold enrichment (6-mer frequency, TF over GST control)"
same,binding signal,ELK4,"1.1 fold enrichment (6-mer frequency, TF over GST control)"
same,binding signal,ETV2,"1.1 fold enrichment (6-mer frequency, TF over GST control)"
same,binding signal,ELF3,"1.24 fold enrichment (6-mer frequency, TF over GST control)"
same,binding signal,CRX,"1.64 fold enrichment (6-mer frequency, TF over GST control)"
same,binding signal,ETV1,"1.14 fold enrichment (6-mer frequency, TF over GST control)"
same,binding signal,ERF,"1.15 fold enrichment (6-mer frequency, TF over GST control)"
same,binding signal,ETV3L,"1.04 fold enrichment (6-mer frequency, TF over GST control)"
same,binding signal,ETS2,"1.15 fold enrichment (6-mer frequency, TF over GST control)"
same,binding signal,SPDEF,"1.12 fold enrichment (6-mer frequency, TF over GST control)"
same,binding signal,ETV7,"1.18 fold enrichment (6-mer frequency, TF over GST control)"
same,binding signal,ELF5,"1.14 fold enrichment (6-mer frequency, TF over GST control)"
same,binding signal,ETV3,"1.08 fold enrichment (6-mer frequency, TF over GST control)"
same,binding signal,ETV6,"1.07 fold enrichment (6-mer frequency, TF over GST control)"
